# From PubChem
# CYP2C9 inh – inhibitors of human CYP2C9; CYP2C9 Supersomes, luciferin-H conversion, luminescence; AID 777; inhibition, % at 5 µM; P11712; 96,000 compounds, 20% hits;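 active means blocking of liver enzyme CYP2C9 beyond about 50% at 5 µM, limit read from the data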
# CYP2C19 inhib – blocks human cytochrome P450 2C19; P33261; CYP2C19 Supersomes, luciferin-H EGE luminescence, 30 min; inhibition, % at 5 µM; 96,000 compounds, 21% hits; AID 778;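 active means CYP2C19 inhibition above a set limit at 5 µM in the primary screen, cut at about 50% in these data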;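 further: plate controls were negative control wells for no effect and 2.5 mM tranylcypromine positive control for full effect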
# Cav32 inh – blocks human Cav3.2 T-type calcium channel; B-score at 10 µM; AID 449739; Cav3.2-expressing cells, Fluo-4 calcium fluorescence FDSS; stronger effect = lower value; O95180; 100,000 compounds, 4% hits;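 active means single-dose well whose peak fluorescence ratio is a statistical outlier from its plate by either plate-standardised score or position-corrected B-score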
# CYP2C19 act – activators of human cytochrome P450 2C19 | P33261 | activation factor at 5 µM | 96,000 tested, under 10 active | AID 1025 | recombinant CYP2C19, luciferin-H EGE luminescence; stronger effect = higher value; 0 = fully inhibited enzyme, 1 = untreated enzyme;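 active means activation factor of at least 2 at 5 µM in the primary screen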;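 further: 0 = wells with 2.5 mM tranylcypromine and 1 = vehicle-only wells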
# CYP2C9 act – increases human cytochrome P450 2C9 activity. recombinant CYP2C9, luciferin-H conversion, luminescence; stronger effect = higher value; factor 1 = untreated enzyme, 0 = blocked. activation factor at 5 µM. AID 1024. P11712. 96,000 compounds, 1.4% hits;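 active means activation factor of 2 or more for CYP2C9 at a 5 µM dose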;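 further: 0 = sulfaphenazole-blocked wells and 1 = vehicle-only wells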
# An asterisk follows results filed as active; · = not tested or not shown. In the library only some 27% were active in any assay of this set; here they are far more common.
SMILES,CYP2C9 inh,CYP2C19 inhib,Cav32 inh,CYP2C19 act,CYP2C9 act
Cc1cc(-c2nn3c(-c4ccccc4)nnc3s2)c2ccccc2n1,31.9,79.1*,0.0809,0.2,0.7
Clc1ccc(CN(CC2CCCO2)C(c2cccs2)c2nnnn2C2CCCC2)cc1 (centres undefined),35.8,41.1,-8.09*,0.6,0.6
COc1ccc(CN(C(=O)c2cnccn2)C(C(=O)Nc2ccc(F)cc2)c2ccccc2)cc1 (centres undefined),·,·,-2.12,·,·
CCOC(=O)CN(C(=O)CNC(=O)c1cccs1)C(C(=O)NC1CCCC1)c1cccnc1 (centres undefined),11.5,16.6,-0.289,0.8,0.9
CCCNC(=O)Cn1nc(C(F)(F)F)c2c1CCCC2,·,·,0.105,·,·
CCOC(=O)N1CCN(C(=O)C2CC(c3cc(OC)ccc3OC)=NO2)CC1 (centres undefined),-27.9,-9.3,0.619,1.1,1.3
CCCC(=O)N1c2ccccc2[C@@H](N(C(C)=O)c2ccccc2)C[C@H]1C,73.4*,50.8*,0.0692,0.5,0.3
COC(=O)C(CC(C)C)N1CCC(=O)c2ccccc2S1(=O)=O (centres undefined),·,·,0.173,·,·
CC1=C(C(=O)Nc2ccccc2)C(c2ccco2)C(C#N)=C(SCC(=O)OC(C)C)N1 (centres undefined),44.9,42.9,-4.88*,0.6,0.6
Cc1nn(-c2ccccc2)c(Cl)c1C(=O)NCC(C)C,63.4*,69.3*,0.106,0.3,0.4
COc1ccc(NC(=O)CC2C(=O)N(c3ccc(Cl)cc3)C(=S)N2CCc2ccncc2)cc1 (centres undefined),96.7*,87.7*,0.144,0.1,0
COCC(=O)Nc1ccc(C)c(Cl)c1,-10.7,22.9,-0.188,0.8,1.1
COCCN1C(=O)c2cc(C(=O)Nc3cccc(F)c3)ccc2C1Nc1cccc(F)c1 (centres undefined),·,·,0.132,·,·
CCCCOC(=O)Nc1ccc(S(=O)(=O)Nc2nc(C)cc(C)n2)cc1,40.7,1.4,1.5,1,0.6
COCOc1ccc(C=O)c(OCOC)c1,·,·,1.04,·,·
C(=N\n1cnnc1)/c1ccc2ncccc2c1,20.7,56.7*,-2.4,0.4,0.8
CC(C)CNC(=O)CSc1ccc(Cl)cc1,32.0,40.2,0.141,0.6,0.7
CCOC(=O)c1c(C)sc2c1N(C(=O)CN(CC)CC)c1cc(Cl)ccc1S2,70.4*,70.2*,·,0.3,0.3
CC(c1ccccc1)C1C(C#N)=C(N)OC2=C1C(=O)CCC2 (centres undefined),19.2,62.1*,·,0.4,0.8
COc1ccc(Cc2nn3c(-c4ccccc4OC)nnc3s2)cc1,60.0*,82.0*,-1.36,0.2,0.4
O=C(CCNc1ccc(Cl)c(C(F)(F)F)c1)c1ccco1,46.1,75.5*,-5.14*,0.2,0.5
COC(C[C@@H](O)C[C@H](O)[C@@H](C)OCc1ccccc1)OC,·,·,0.382,·,·
CCc1ccc(NC2=CC(=O)CC(c3ccco3)C2)cc1 (centres undefined),52.6*,53.7*,-0.395,0.5,0.5
CC(=O)N1CCN(CC(=O)Nc2c(Cl)cc(Cl)cc2Cl)CC1,17.4,9.1,0.114,0.9,0.8
Cc1ccc(-c2ccc(S(=O)(=O)N3CCN(C)CC3)cc2)cc1,51.6*,16.4,0.547,0.8,0.5
SMILES,CYP2C9 inh,CYP2C19 inhib,Cav32 inh,CYP2C19 act,CYP2C9 act
CC(=Nc1ccccc1C)C1=C(O)CSC1=O,23.2,75.3*,-0.923,0.2,0.8
N#Cc1nc(COc2ccccc2Cl)oc1NCc1ccc(F)cc1,19.0,4.2,0.21,1,0.8
COCC(C)NCc1cccc(OC)c1OC (centres undefined),7.3,21.6,0.166,0.8,0.9
COc1ccc(C(=O)/C=C/Nc2cccc(O)c2)cc1,-24.8,7.2,-0.0294,0.9,1.2
N#CC1=C2SCC(O)(c3ccccc3)N2C(=O)CC1c1ccccc1F (centres undefined),98.6*,100.3*,-3.73,0,0
O=C(O)CCCC(=O)Nc1cccc2cccnc12,9.0,4.7,-0.0335,1,0.9
CC1CCCC(NC(=O)c2cn(C)c3ccc(S(=O)(=O)N4CCCC4)cc3c2=O)C1C (centres undefined),72.9*,15.5,·,0.8,0.3
COc1ccc(-n2nnnc2-c2cccnc2)cc1,23.7,55.0*,0.945,0.4,0.8
O=C(Cn1ccc2ccccc2c1=O)NCCC(=O)Nc1ccc2c(c1)OCCO2,39.9,9.7,-0.406,0.9,0.6
COc1ccc(-c2csc(NC(=O)CC(C)C)n2)cc1,·,·,-1.55,·,·
N#Cc1cc2sc3nc4ccccc4n3c2cc1C#N,9.3,-11.9,-0.0128,1.1,0.9
Cc1ccc(OCC(O)Cn2c3ccccc3c3ccccc32)cc1 (centres undefined),59.9*,62.9*,·,0.4,0.4
O=C(Nc1cccc2nsnc12)C1CC(=O)N(c2ccccc2)C1 (centres undefined),74.3*,81.5*,0.116,0.2,0.3
COC(=O)c1ccccc1NC(=O)CNc1cc(Cl)ccc1N1CCOCC1,94.5*,84.0*,-3.15,0.2,0.1
N#C/C(=C/c1ccc(N2CCCCCC2)o1)c1cccc(F)c1,46.2,39.4,-4.27*,0.6,0.5
Oc1ccc(-c2onc(C(F)(F)F)c2-c2cscn2)c(O)c1,-129.9,76.3*,·,0.2,2.3*
CCc1nnc(NC(=O)CSc2nnc(-c3ccncc3)n2C)s1,·,·,-1.83,·,·
CCOc1ccccc1C(=O)NCC(=O)OCC(=O)N1C(C)CCCC1C (centres undefined),·,·,0.556,·,·
C=CCn1c(SCC(N)=O)nnc1-c1ccccc1O,-30.0,6.4,0.105,0.9,1.3
Cc1ccc(S(=O)(=O)CC(c2ccccc2)N2CCOCC2)cc1 (centres undefined),-1.4,56.8*,0.377,0.4,1
CCOC(=O)C1CCN(C(=O)CN(c2ccc3c(c2)OCCO3)S(C)(=O)=O)CC1,-3.2,0.5,1.01,1,1
CC(C)C[C@H](NC(=O)c1nc[nH]c1C(=O)NCc1ccccc1)C(=O)OCc1ccccc1,·,·,-0.0771,·,·
CCOCCn1c(SCCc2ccccc2)nc2c1c(=O)[nH]c(=O)n2C,73.5*,14.8,1.28,0.9,0.3
COc1cccc(C(C#N)N2CCOCC2)c1 (centres undefined),-2.3,77.7*,0.69,0.2,1
Cc1c(NC(=O)CN2CCN(C(c3ccccc3)c3ccccc3)CC2)c(=O)n(-c2ccccc2)n1C,-4.3,0.8,0.0356,1,1
SMILES,CYP2C9 inh,CYP2C19 inhib,Cav32 inh,CYP2C19 act,CYP2C9 act
Cc1cc(C)nc(-n2nc(C)cc2NC(=O)c2cccc(S(=O)(=O)N3CCOCC3)c2)n1,27.6,5.2,1.9,0.9,0.7
COC(=O)CNc1nc(-c2ccncc2)nc2ccccc12,83.6*,56.2*,0.648,0.4,0.2
Cc1cccc2cc(C#N)c(SCC(=O)NCC3CCCO3)nc12 (centres undefined),·,·,-0.973,·,·
C=CCn1c(SCc2ccccc2C#N)nnc1-c1ccccc1O,9.0,98.4*,1.1,0,0.9
CCOc1ccc2[nH]c(S(=O)(=O)CC)nc2c1Cl,36.2,-13.8,0.981,1.1,0.6
COc1ccccc1N1CCN(C(=O)C(Sc2ccccc2)c2ccccc2)CC1 (centres undefined),59.3*,61.0*,-4.61*,0.4,0.4
CC(C)CC1(C)NC(=O)N(CCN2C(=O)c3ccccc3C2=O)C1=O (centres undefined),48.4,75.4*,-0.598,0.2,0.5
CC(=O)N(C)c1ccc(OCC(O)Cn2c3ccc(Cl)cc3c3cc(Cl)ccc32)cc1 (centres undefined),53.6*,30.6,0.0676,0.7,0.5
CS(=O)(=O)N1CCC(C(=O)Nc2ccc(Cl)c(C(F)(F)F)c2)CC1,32.9,34.4,-0.106,0.7,0.7
Cc1cc(C)cc(Oc2cc(NC(=O)c3cn(C)nc3C)cc([N+](=O)[O-])c2)c1,48.0,24.0,-1.03,0.8,0.5
